Source: PubChem BioAssay (NCATS)
Results filed as inconclusive are left out. The source made the active and inactive calls. Calls come from the whole dose curve; as a rule, active = well fitted cell-killing curve with a large enough effect; inconclusive = small, poorly fitted or top-dose-only effect; inactive = flat fitted curve, though single readings scatter.

Assay: Cell Viability - LYMP2-025 (AID 976)
Conditions: LYMP2-025 lymphoblastoid cell viability; series mostly up to 92.2 µM
Excerpt: NIH Chemical Genomics Center [NCGC]
NIH Molecular Libraries Screening Centers Network [MLSCN]
National Institutes of Environmental Health Sciences [NIEHS]
National Toxicology Program [NTP]
We have developed a 1536-well cell-based assay for quantitative high throughput screening (qHTS) against a number of cell lines to determine in vitro cytotoxicity of small molecules. This particular assay uses a human lymphoblastoid cell line (LYMP2-025) purchased from Coriell Institute for Medical Research.
NCGC Assay Protocol Summary:
The CellTiter-Glo luminescent cell viability assay (Promega) is a homogeneous method to measure the number of viable cells in culture. The end point readout of this assay is based on quantitation of intracellular ATP, an indicator of metabolic activity, using the luciferase reaction. Luciferase catalyzes the oxidation of beetle Luciferin to oxyluciferin and light in the presence of ATP. The luminescent signal is proportional to amount of ATP present.
Using the CellTiter-Glo luminescent cell viability assay, the amount of cellular ATP was measured in the lymphoblastoid cell line with complete culture medium following compound treatment for 24 hours. The assay was performed in opaque white Kalypsys 1536-well plates. In the screen, tetraoctylammonium bromide was used as positive control. Library compounds were measured for their ability to cause acute toxicity in the cell line, as reflected by a decrease in intracellular ATP levels, in a concentration-dependent manner. […] AC50 values were determined from concentration-response data modeled with the standard Hill equation.
qHTS protocol for CellTiter Glo lymphoblastoid cellular assay
[Step] [Parameter] [Value] [Description]
1. Reagent; 5 uL; 2500 lymphoblastoid cells/well
2. Time; 5 hr; 37 C incubation
4. Controls; 23 nL; Tetraoctylammonium bromide 6.4pM to 92 uM
5. Time; 24 hr; 37 C incubation
6. Reagent; 5 uL; CellTiter Glo reagent
7. Time; 30 min; Room Temperature
8. Detection; Luminescence; Viewlux plate reader
Keywords: cell viability, cytotoxicity, lymphoblastoid cell line, luminescence, NTPHTS, NTPHTS_NCGC, NIEHS, DSSTox, MLSMR, MLSCN, NIH Roadmap, qHTS, NCGC

Structure (SMILES)	outcome
CC(=O)O[C@]1(C(C)=O)CC[C@H]2[C@@H]3C=C(Cl)C4=CC(=O)[C@@H]5C[C@@H]5[C@]4(C)[C@H]3CC[C@@]21C	inactive
CC(=O)c1ccc(S(=O)(=O)NC(=O)NC2CCCCC2)cc1	inactive
O=c1c(O)c(-c2ccc(O)cc2)oc2cc(O)cc(O)c12	inactive
CCn1cc(C(=O)O)c(=O)c2ccc(C)nc21	inactive
O=C1NC(=O)C(c2ccccc2)(c2ccccc2)N1	inactive
O=C(O)Cc1cccc2ccccc12	inactive
CCCCC1C(=O)N(c2ccccc2)N(c2ccccc2)C1=O	inactive
O=c1[nH]cnc2c1ncn2[C@H]1CC[C@@H](CO)O1	inactive
CCCNC(=O)NS(=O)(=O)c1ccc(Cl)cc1	inactive
O=c1c(-c2ccc(O)cc2)coc2cc(O)ccc12	inactive
CN(C)CCC(c1ccccc1)c1ccccn1 (stereo unspecified)	inactive
